This is part of a sample that, as a whole, favours compounds with a hit. Of some 79,000 tested, about 15% had one in any assay. No stated cut-off is given here; in the data, active means growth inhibition above about 70%; inactive means the rest.
How the values were obtained:
[1] = NCI Yeast Anticancer Drug Screen. Data for the rad50 strain (AID 155);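 further: 0% = growth of vehicle-only cultures of the same strain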; conditions: S. cerevisiae rad50 strain growth inhibition; at 50.0 µM; hits give high values
Outline: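 Growth of the mutant yeast was measured after compound exposure and referenced to vehicle-treated cultures.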

[2] = NCI Yeast Anticancer Drug Screen. Data for the mec2-1 strain (AID 157); conditions: S. cerevisiae mec2-1 strain, at 50.0 µM, hits give high values
Outline: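 Each compound was tested on mec2-1 yeast, a strain altered in DNA damage repair or cell cycle control. Growth inhibition is reported relative to vehicle.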

[3] = NCI Yeast Anticancer Drug Screen. Data for the sgs1 mgt1 strain (AID 161);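 further: 0% = growth of cultures given vehicle only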; conditions: S. cerevisiae sgs1 mgt1 strain, at 50.0 µM, hits give high values
Outline: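 Genetically altered yeast, compound exposure, growth inhibition relative to vehicle.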

[4] = NCI Yeast Anticancer Drug Screen. Data for the cln2 rad14 strain (AID 165);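 further: 0% = growth equal to vehicle treated cultures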; conditions: S. cerevisiae cln2 rad14 strain, at 50.0 µM, hits give high values
Outline: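 Test compounds were added to cln2 rad14 yeast cultures; inhibition of growth was then determined by comparison with vehicle treatment.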

[5] = NCI Yeast Anticancer Drug Screen. Data for the bub3 strain (AID 167); conditions: S. cerevisiae bub3 mutant strain, at 50.0 µM, hits give high values
Outline: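 Whole-cell yeast assay. The mutant strain was incubated with compounds, and growth inhibition was determined by comparison with vehicle-treated cells.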

[6] = NCI Yeast Anticancer Drug Screen. Data for the mlh1 rad18 strain (AID 175); conditions: S. cerevisiae mlh1 rad18 strain growth inhibition; at 50.0 µM; hits give high values
Outline: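 Inhibition values reflect reduced growth of mutant yeast versus vehicle-treated controls following compound exposure; the mutations affect DNA damage repair.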

Measured: growth inhibition

CCCCOC(=O)C1CC2OC2CC1C(=O)OCCOCCOC(=O)C1CC2OC2CC1C(=O)OCCCC (stereo unspecified)
inactive: [1] -18.3% | [2] -6.45% | [3] -14.4% | [4] -39.9% | [5] 14.6% | [6] -42.5%

CCOC(=O)c1ccc(NC(=O)Nc2cccc(Cl)c2)cc1
inactive: [1] -4.2% | [2] 34.5% | [3] 50% | [4] -17.9% | [5] 25.4% | [6] 23.9%

COC1/C=C/OC2(C)Oc3c(C)c(OC(C)=O)c4c(c3C2=O)C(=O)C=C(NC(=O)/C(C)=C\C=C\C(C)C(OC(C)=O)C(C)C(O)C(C)C(OC(C)=O)C1C)C4=O (stereo unspecified)
inactive: [1] 13.6% | [2] 20.7% | [3] 26.1% | [4] 21.6% | [5] 9.45% | [6] 42.9%

CN1CCc2c1nc(-c1ccc([N+](=O)[O-])cc1)c1c2N(C)CC1
inactive: [1] 13.2% | [2] 0.7% | [3] 2.8% | [4] 6.85% | [5] 10.8% | [6] 9.95%

CC12CCC/C(=N\NC(N)=S)C1C(=O)NC(=O)C2 (stereo unspecified)
inactive: [1] -6.8% | [2] 2.65% | [3] -2.6% | [4] 33% | [5] 12.4% | [6] 7.15%

C/C(=N\O)C1(C)CC=CCC1C(=O)O (stereo unspecified)
inactive: [1] -4.8% | [2] 4.5% | [3] 2.8% | [4] 19.2% | [5] -11.3% | [6] 1.4%

CC(=O)OC1CC(OC(C)=O)C(OC(C)=O)C(C)O1 (stereo unspecified)
inactive: [1] 1.15% | [2] 17.9% | [3] 4.7% | [4] -15.7% | [5] -1.85% | [6] 5.45%

NC1=NC(=S)CS1
inactive: [1] 0.95% | [2] -3.85% | [3] -12.3% | [4] -42.1% | [5] 16.7% | [6] 9.35%

Cc1ccc(S(=O)(=O)OC2CCCCCCCCCCC2=O)cc1 (stereo unspecified)
inactive: [1] -3.55% | [2] 6.1% | [3] -7.1% | [4] -11.9% | [5] -0.2% | [6] 6.3%

O=[N+]([O-])c1ccc(-c2cccc3ccccc23)c([N+](=O)[O-])c1
inactive: [1] 15.7% | [2] 34.9% | [3] 17.1% | [4] 15.9% | [5] 33.5% | [6] 21.1%

NC(=O)NC=O
inactive: [1] 10.8% | [2] -3.95% | [3] 14.7% | [4] 1.25% | [5] -14.6% | [6] 14.3%

Clc1ccccc1C(CI)c1ccccc1Cl
inactive: [1] 25.6% | [2] 9.75% | [3] 15.2% | [4] 13.4% | [5] -1.2% | [6] 10.1%

CC(C)c1cccc(C(C)C)c1N1C(=O)C(=O)C(c2nc3ccccc3s2)C(=O)C1=O
inactive: [1] -11.7% | [2] -17.1% | [3] -7.65% | [4] -10% | [5] 1.55% | [6] -12.2%

Brc1ccc[n+](CCc2ccccc2)c1
inactive: [1] -2.7% | [2] 15.1% | [3] -6.7% | [4] 7.75% | [5] 5.7% | [6] 9.5%

O=[N+]([O-])c1ccc(Nc2ccccc2)c2nonc12
inactive: [1] -22.2% | [2] 4.45% | [3] -0.1% | [4] 26.4% | [5] 13.8% | [6] 29.4%

CC(C)=NOC(CCOC(=O)c1ccccc1)COC(=O)c1ccccc1 (stereo unspecified)
inactive: [1] -13.6% | [2] 0.1% | [3] -1.35% | [4] -10.4% | [5] -11.8% | [6] 7.75%

Nc1ccc(S(=O)(=O)NC(=O)c2ccccc2)cc1
inactive: [1] 12.8% | [2] -7% | [3] 10.1% | [4] -26.9% | [5] -3% | [6] 0.2%

CC(Nc1cccc(Cl)c1)S(=O)(=O)O (stereo unspecified)
inactive: [1] 8.05% | [2] 5.7% | [3] -8% | [4] 26.4% | [5] 2% | [6] -0.25%

CC(=O)Nc1cccc(NC(C)=O)c1
inactive: [1] 0.4% | [2] 4.55% | [3] 5.1% | [4] -17.9% | [5] -1.05% | [6] 11.2%

COC(=O)/C(=N/NC(C)(C)C)C(C(=O)C=C(C)C)C(=O)C(=O)Nc1ccc(Cl)cc1C (stereo unspecified)
inactive: [1] 2.2% | [2] -1.55% | [3] -11.2% | [4] -28.9% | [5] -0.7% | [6] 0.8%

O=C(Nc1ccccc1Cl)NC1CCCCC1
inactive: [1] 5.1% | [2] -0.55% | [3] 5.35% | [4] 18.7% | [5] 17.1% | [6] 5.8%

CC(C)(C)c1cc(/C=C/c2cc(/C=C/c3cc(C(C)(C)C)c(O)c(C(C)(C)C)c3)c([N+](=O)[O-])cc2[N+](=O)[O-])cc(C(C)(C)C)c1O
inactive: [1] 20.2% | [2] -0.15% | [3] 1.85% | [4] -45.7% | [5] 3.65% | [6] 5.8%

CN(C)CCCC(O)c1cccc2ccccc12 (stereo unspecified)
inactive: [1] 25.4% | [2] -12.6% | [3] 10.7% | [4] -4.65% | [5] 0.8% | [6] 24.4%

CCOC(=O)Nc1ccc(F)c(C(F)(F)F)c1
inactive: [1] -8.05% | [2] 4.45% | [3] 8.6% | [4] -52.3% | [5] 11.6% | [6] -4.25%

O=c1[nH]c(=O)c2ncn(-c3ccc([N+](=O)[O-])cn3)c2[nH]1
inactive: [1] 20.8% | [2] 7.3% | [3] 9.95% | [4] 5.4% | [5] 8.6% | [6] -27.6%

N#CCCN(CCC#N)c1ccc(/C=C2/C=C(c3ccccc3)OC2=O)cc1
inactive: [1] 22.4% | [2] -0.25% | [3] 19.1% | [4] 7.75% | [5] -5.85% | [6] 11.3%

CCN1OCC(C)(C(=O)OC)C1C (stereo unspecified)
inactive: [1] -13.9% | [2] -13.1% | [3] -10.7% | [4] -31% | [5] 9.9% | [6] -21.1%

CCC(CC)(C1CCC(=O)CC1)C1CCC(=O)CC1
inactive: [1] 45.9% | [2] -3.55% | [3] -1.05% | [4] -9.2% | [5] 37.1% | [6] 13.6%

COc1cc(C(C)(C)C)c2oc3c(c2c1)C(=O)C(C(C)(C)C)=CC3(OC)OC
inactive: [1] 13.4% | [2] -6.75% | [3] -17% | [4] 6.4% | [5] 2.25% | [6] -1.65%

C1CCC(C2CCC(C3CCCCC3)CC2)CC1 (stereo unspecified)
inactive: [1] -14.1% | [2] -8.75% | [3] -9.55% | [4] -45.6% | [5] 6.35% | [6] 6.15%

C/C(=C\C(=O)c1ccccc1)c1ccccc1
inactive: [1] 17.3% | [2] -5.8% | [3] -20.9% | [4] -16.6% | [5] 12.2% | [6] 57%

COC(=O)C1CC2c3[nH]c4ccccc4c3CCN2C1 (stereo unspecified)
inactive: [1] -4.85% | [2] -8.25% | [3] -17.1% | [4] -11.4% | [5] -4.1% | [6] -10.5%

CCCC(C)NC(=O)c1ccc(Cl)c(Cl)c1 (stereo unspecified)
inactive: [1] 0.25% | [2] 4.9% | [3] 13.1% | [4] 8.3% | [5] 9.15% | [6] 24.6%

CN1C(=O)C(O)Nc2ncncc21 (stereo unspecified)
inactive: [1] -5.15% | [2] -19.9% | [3] -4.55% | [4] -45.7% | [5] 2.45% | [6] -33.2%

Cn1nnc2c1C(=O)c1ccccc1C2=O
inactive: [1] 0.6% | [2] -14% | [3] 29.4% | [4] -50.3% | [5] -8.5% | [6] -0.7%

CCO/C([O-])=C(\C=N\S(=O)(=O)c1ccc(C)cc1)[n+]1ccccc1
inactive: [1] 8.8% | [2] 13.8% | [3] 5.1% | [4] -20.2% | [5] -3.85% | [6] 2.65%

Cc1cccc(C(=O)O)c1[N+](=O)[O-]
inactive: [1] 10.4% | [2] 1.05% | [3] -8.25% | [4] -8.35% | [5] -14% | [6] 7.1%

CCCCOc1ccc2c(c1)CC[C@@H]1[C@@H]2CC[C@]2(C)C(=O)N(CCCC)C(=O)C[C@@H]12
inactive: [1] 5% | [2] -3.25% | [3] 16.4% | [4] -17.1% | [5] 16.5% | [6] 4.2%

NC(=O)COc1ccc(Br)cc1Br
inactive: [1] -0.1% | [2] -3.15% | [3] -12.7% | [4] 13.6% | [5] -6.3% | [6] 11.8%

OCCCOc1ccc2ccccc2c1
inactive: [1] 21.4% | [2] 10.2% | [3] 28.4% | [4] 3.95% | [5] -7.25% | [6] 9.85%

CC(=O)Nc1cc(N)cc(C(=O)O)c1
inactive: [1] 37% | [2] -0.9% | [3] 9.15% | [4] 9.75% | [5] -33.9% | [6] -7.5%
